Results filed as inconclusive are left out. Activity calls are given as the source filed them. The call rests on the fitted dose curve; in most records, active means well fitted cell-killing curve with a large enough effect; inconclusive means small, poorly fitted or top-dose-only effect, or effect the other way; inactive means no such curve, though single readings can be large or run the other way.
Assay: Quantitative High-Throughput drug screen in 47 multiple myeloma cell lines against the NCATS MIPE library collection: Delta47_JCRB cell viability assay (AID 1918925; further: nearly all actives have a fitted effect of over 45% in size)
Conditions: Delta47 myeloma viability, CellTiter-Glo ATP, 48 h; series mostly up to 45.8 µM
Text: PI: Beverly A. Mock Ph.D.
Laboratory of Cancer Biology and Genetics,
Center for Cancer Research, National Cancer Institute,
National Institute of Health, Bethesda, Maryland
Drug resistance and disease progression are common in multiple myeloma (MM) patients, underscoring the need for new therapeutic combinations. […] We hypothesized that effective combinations would reduce MYC expression and enhance p16 activity. […] These preclinical data identify potentially useful drug combinations for evaluation in drug-resistant MM and reveal potential mechanisms of combined drug sensitivity.
Described herein is the primary MIPE qHTS used to cherrypick compounds. Validated compounds were then further tested for potential synergistic activiy.
[1] Peat TJ, Gaikwad SM, Dubois W, Gyabaah-Kessie N, Zhang S, Gorjifard S, Phyo Z, Andres M, Hughitt VK, Simpson RM, Miller MA, Girvin AT, Taylor A, Williams D, D'Antonio N, Zhang Y, Rajagopalan A, Flietner E, Wilson K, Zhang X, Shinn P, Klumpp-Thomas C, McKnight C, Itkin Z, Chen L, Kazandijian D, Zhang J, Michalowski AM, Simmons JK, Keats J, Thomas CJ, Mock BA. Drug combinations identified by high-throughput screening promote cell cycle transition and upregulate Smad pathways in myeloma. Cancer Lett. 2023 Aug 1;568:216284. doi: 10.1016/j.canlet.2023.216284. Epub 2023 Jun 24. PMID: 37356470; PMCID: PMC10408729.
SEQUENCE No. (e.g., 1, 2, 3, etc.); […] (e.g., Cells, Incubation, Reagent, etc.); VALUE and DESCRIPTION.
1; Cells; 5 uL; white, solid bottom 1536-well Greiner assay plate.
2; Compounds; 23 nL; Kalypsis pin tool (Wako USA) equipped with a 1536-well pin head to transfer to the assay plates.
3; Incubation; 48 hours; 37C incubation.
4; Reagent;5uL; CellTiter Glo (Promega).
5; Detector; 425V; Luminescence; Viewlux PerkinElmer.
NOTES (numbers refer to Sequence numbers above)
1. The cell-based screening methods employed in this study were like those previously published. Briefly, the corresponding myeloma cell lines were screened in 1,536-well plates with 500 cells, 5-uL per well for inhibition of cell viability (assessed by measuring ATP levels with CellTiterGlo).
2. NCATS MIPE 4.0 library of approved and investigational drugs were added using the Kalypsis pin tool. Wells treated with DMSO only for 100% viability and media only wells for 0% viability were used as controls.
3. The assay plates were covered and incubated for 48 hours in a 37C, 5% CO2 incubator with controlled humidity.
4. After 48 hours, CellTilter-GloTM luminescent substrate mix (Promega) reagent was added to the assay plate and plates we incubated for 5 min at room temperature.
5. Signal was measured as median relative luminescence units on a ViewLux (PerkinElmer) multiplate reader.
[1] Heske CM, Davis MI, Baumgart JT, Wilson K, Gormally MV, Chen L, Zhang X, Ceribelli M, Duveau DY, Guha R, Ferrer M, Arnaldez FI, Ji J, Tran HL, Zhang Y, Mendoza A, Helman LJ, Thomas CJ. Matrix Screen Identifies Synergistic Combination of PARP Inhibitors and Nicotinamide Phosphoribosyltransferase (NAMPT) Inhibitors in Ewing Sarcoma. Clin Cancer Res. 2017 Dec 1;23(23):7301-7311. doi: 10.1158/1078-0432.CCR-17-1121. Epub 2017 Sep 12. PMID: 28899971; PMCID: PMC6636827.
Potency means the concentration at half of the fitted maximal effect.

| Structure (SMILES) | Potency |
| --- | --- |
| C[C@@H]1[C@@H](CC(C[C@H]2O[C@@H]3O[C@]4(C)CC[C@@H]5[C@H](C)CC[C@@H]([C@H]2C)[C@@]35OO4)C[S+](=O)([O-])c2ccc(COC(=O)N(C)C)cc2)O[C@@H]2O[C@]3(C)CC[C@H]4[C@H](C)CC[C@@H]1[C@@]24OO3 (stereo partly drawn) | 235 nM (active) |
| COc1ccc(C(CN(C)C)C2(O)CCCCC2)cc1 (stereo not drawn) | inactive |
| C=C(C)[C@H]1Cc2c(ccc3c2O[C@@H]2COc4cc(OC)c(OC)cc4[C@@H]2C3=O)O1 | 118 nM (active) |
| Fc1ccc(C(OCCN2CCN(CCCc3ccccc3)CC2)c2ccc(F)cc2)cc1 | 8330 nM (active) |
| CC(O)(CS(=O)(=O)c1ccc(F)cc1)C(=O)Nc1ccc(C#N)c(C(F)(F)F)c1 (stereo not drawn) | 296 nM (active) |
| C[C@@H]1[C@@H](C(=O)C[C@H]2O[C@@H]3O[C@]4(C)CC[C@@H]5[C@H](C)CC[C@@H]([C@H]2C)[C@@]35OO4)O[C@@H]2O[C@]3(C)CC[C@H]4[C@H](C)CC[C@@H]1[C@@]24OO3 | 235 nM (active) |
| COc1ccc(C(=O)c2c(C)n(CCN3CCOCC3)c3ccccc23)cc1 | inactive |
| C#CCN(C)[C@H](C)Cc1ccccc1 | inactive |
| CN(C)[C@@H]1C(=O)C(C(N)=O)=C(O)[C@@]2(O)C(=O)C3=C(O)c4c(O)cccc4[C@@](C)(O)[C@H]3C[C@@H]12 | inactive |
| CNCC(O)c1ccc(O)cc1 (stereo not drawn) | inactive |
| CNC(=O)c1ccc(N2C(=S)N(c3ccc(C#N)c(C(F)(F)F)c3)C(=O)C23CCC3)cc1F | 4180 nM (active) |
| CN(C)CCc1ccc(O)cc1 | inactive |
| O=C(O)C(=O)c1cn(Cc2ccccc2)c2ccc(-c3ccc(OC(F)(F)F)cc3)cc12 | 20900 nM (active) |
| C[C@@H]1O[C@@H](O[C@H]2C[C@@H](O)[C@]3(CO)[C@H]4[C@H](O)C[C@]5(C)[C@@H](C6=CC(=O)OC6)CC[C@]5(O)[C@@H]4CC[C@]3(O)C2)[C@H](O)[C@H](O)[C@H]1O | 29.6 nM (active) |
| N[C@@H](Cc1ccc(N(CCCl)CCCl)cc1)C(=O)O | 13200 nM (active) |
| Cc1cccc(C)c1NC(=O)CN1CCCC1=O | inactive |
| Cc1sc2c(c1C)C(c1ccc(Cl)cc1)=N[C@@H](CC(=O)OC(C)(C)C)c1nnc(C)n1-2 | 743 nM (active) |
| Cn1cc(C2=C(c3cn(C4CCN(Cc5ccccn5)CC4)c4ccccc34)C(=O)NC2=O)c2ccccc21 | 5900 nM (active) |
| COC[C@@H](NC(C)=O)C(=O)NCc1ccccc1 | inactive |
| CNC(=O)N1N=C(c2ccc(N)cc2)c2cc3c(cc2CC1C)OCO3 (stereo not drawn) | 1480 nM (active) |
| COC[C@H]1OC(=O)c2coc3c2[C@@]1(C)C1=C(C3=O)C2CCC(=O)[C@@]2(C)C[C@H]1OC(C)=O (stereo partly drawn) | 46.9 nM (active) |
| CCCC(C)(COC(N)=O)COC(=O)NC(C)C (stereo not drawn) | inactive |
| Cn1c(CCCC(=O)O)nc2cc(N(CCCl)CCCl)ccc21 | 1180 nM (active) |

— PubChem BioAssay (NCATS)
